A number with no mark means an inactive call. Active and inactive are the calls of the source. Calls follow the shape of the full dose curve.
biological target: Acetylcholinesterase (Homo sapiens) (UniProt P22303); assay: Acetylcholinesterase (AChE) small molecule antagonists: enzyme-based qHTS assay with human liver microsomes (AID 1347399); conditions: Potency: qHTS inhibition; outcome: qHTS inhibition; series mostly up to 115 µM; activity change, negative = inhibition: at the top concentration; also: nearly all actives have a fitted effect of over 60% in size
How it was run: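 Recombinant human AChE (50 mU/mL in the enzyme mix) and human liver microsomes (0.25 mg/mL final) were preincubated with compound and NADPH (0.25 mg/mL final) for 30 min at 37 C. Acetylthiocholine/DTNB was then added; thiocholine was read colorimetrically after 10 min at room temperature.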
% is scaled to controls: 0 for no effect and ±100 for the full control effect.

Chain of Acetylcholinesterase (Homo sapiens) (P22303 whole entry, looked up): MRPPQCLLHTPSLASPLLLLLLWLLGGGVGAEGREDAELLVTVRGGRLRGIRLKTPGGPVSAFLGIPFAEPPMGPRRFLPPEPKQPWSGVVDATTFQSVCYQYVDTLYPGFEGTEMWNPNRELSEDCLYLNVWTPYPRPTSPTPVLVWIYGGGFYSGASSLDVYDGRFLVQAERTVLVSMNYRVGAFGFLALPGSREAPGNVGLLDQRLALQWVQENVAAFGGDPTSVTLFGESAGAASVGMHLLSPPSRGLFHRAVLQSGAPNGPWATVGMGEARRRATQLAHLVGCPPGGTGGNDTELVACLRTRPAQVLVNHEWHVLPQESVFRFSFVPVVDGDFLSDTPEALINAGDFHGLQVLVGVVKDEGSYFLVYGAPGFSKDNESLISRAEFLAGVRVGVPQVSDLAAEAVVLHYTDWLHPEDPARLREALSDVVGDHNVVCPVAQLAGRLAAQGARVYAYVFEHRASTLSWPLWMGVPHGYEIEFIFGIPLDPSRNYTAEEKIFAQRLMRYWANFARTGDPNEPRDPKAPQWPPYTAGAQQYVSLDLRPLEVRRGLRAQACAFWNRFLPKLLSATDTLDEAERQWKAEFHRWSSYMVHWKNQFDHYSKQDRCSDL

| Compound | activity change, negative = inhibition | Potency |
| --- | --- | --- |
| CC(=O)OC(C)c1ccccc1 (stereo not given) | -0.204% | – |
| CC1(C)CC(O)CC(C)(C)N1 | 0.167% | – |
| C=CCOC(=O)c1ccc(C(=O)OCC=C)c(C(=O)OCC=C)c1 | 0.16% | – |
| CCCCN(CCCC)C(=S)SSC(=S)N(CCCC)CCCC | -5.66% | – |
| Cc1ccc(C(C)C)cc1O | -1.07% | – |
| CC1=C(C(=O)O)N2C(=O)[C@@H](NC(=O)[C@H](N)C3=CCC=CC3)[C@H]2SC1 | 2.86% [at 53 µM] | – |
| NC(N)=NCCN1CCCCCCC1 | -0.084% [at 0.435 µM] | – |
| ICCc1ccccc1 | -2.71% | – |
| O=C(Oc1ccccc1)Oc1ccccc1 | 0.511% | – |
| CCN(Cc1c(F)cccc1Cl)c1c([N+](=O)[O-])cc(C(F)(F)F)cc1[N+](=O)[O-] | 7.79% | – |
| Nc1nc2c(ncn2CCC(CO)CO)c(=O)[nH]1 | 0.533% [at 53 µM] | – |
| O=C(O)C(S)C(S)C(=O)O (stereo not given) | -0.0718% [at 53 µM] | – |
| Clc1ccc2cc3ccccc3cc2c1 | -0.974% | – |
| N[C@H]1C(O)O[C@H](CO)[C@H](O)[C@@H]1O (stereo not given in full) | -4.72% | – |
| N#Cc1ccccc1 | – | inactive |
| OC1CCCCCCCCCCC1 | – | inactive |
| CCCCCCCC=O | – | inactive |
| CC=C(Cl)Cl | -2.53% | – |
| CS(=O)(=O)CCNCc1ccc(-c2ccc3ncnc(Nc4ccc(OCc5cccc(F)c5)c(Cl)c4)c3c2)o1 | 2.91% [at 53 µM] | – |
| CCCNC(C)C(=O)Nc1c(C)csc1C(=O)OC (stereo not given) | -0.778% [at 53 µM] | – |
| CN(C)CCOC(c1ccccc1)c1ccc(Br)cc1 (stereo not given) | 0.443% [at 53 µM] | – |
| CCOC(=O)C(F)(F)F | 0.764% | – |
| CCCCCCCCN | -3.05% | – |
| CC(c1cc2ccccc2s1)N(O)C(N)=O (stereo not given) | – | inactive |
| CN(c1nccc(=O)[nH]1)C1CCN(c2nc3ccccc3n2Cc2ccc(F)cc2)CC1 | 7.05% [at 53 µM] | – |
